GPR151 ag: human GPR151 activation | 650,000 tested, 1% active | PathHunter beta-arrestin GPR151 cells, luminescence | activation, % at 11.2 µM | Q8TDV0; in the data active = activation above about 4.9%;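 note: 0% = median of compound wells and 100% = cells with positive control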
MITF primary: inhibitors of human MITF; O75030; AlphaScreen MITF homodimerization, bead proximity signal; inhibition, % at 2.6 µM; 650,000 tested, 0.91% active; AID 1259374; in the data active = inhibition above about 50%;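 note: 0% = vehicle wells with protein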
FBW7 activator: human FBW7 E3 ligase activation, primary screen; AlphaScreen FBW7–phospho-cyclin E peptide binding, activator screen; normalized activity (activation), % at 26.1 µM; 650,000 tested, 0.13% active; AID 1259310; in the data active = normalized activity above about 1.9%;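 note: purified mutant Fbw7 with reduced substrate affinity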
TEAD-YAP inh: TEAD-YAP interaction inhibition; 640,000 tested, 1.4% active; inhibition, % at 9.12 µM; HEK-TIYL cells, TEAD-Gal4/YAP UAS-luciferase luminescence; in the data active = inhibition above about 32%;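 note: 0% = median of test compound wells and 100% = reference inhibitor wells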
Starred values were filed as active, the others as inactive; . = no result given. Shown are actives, neighbours in structure and some others; about 3.5% of the full set was active somewhere.

SMILES	GPR151 ag	MITF primary	FBW7 activator	TEAD-YAP inh
CC(C)n1c(Nc2ccc(-n3ccnc3)cc2)nc2c(Nc3ccccc3)ncnc21	-6	1	0	49*
CC1CN(C(=O)CCC(=O)O)c2ccccc2O1 (configuration not stated)	-1	4	0	-4
Nc1cc(-c2ccccc2)nn1Cc1cccc(Cl)c1	0	-4	0	9
COc1ccc(C(=O)Nc2nc3c(cc4c5c(cccc53)CC4)s2)cc1OC	-1	17	2.0*	-3
COc1cc(NC(=O)c2cccc([N+](=O)[O-])c2C)ccc1NC(=O)c1ccco1	1	8	0	-20
CCOC(=O)N1CCc2c(sc(NC(=O)c3ccccc3Br)c2C#N)C1	5	-4	0	53*
Cc1ccccc1-n1c(C)cc(/C=C2/C(=N)N3C=CSC3=NC2=O)c1C	-1	-4	0	97*
Cc1noc(NS(=O)(=O)c2ccc(N/C=C\C(=O)c3cccnc3)cc2)c1C	-1	-11	0	-16
Cc1cccc(C2(c3cccc(C)c3)CC2C(=O)Nc2ccc(I)cc2)c1 (configuration not stated)	0	9	0	0
CC(C)(C)c1ccc(C(=O)N/N=C/c2ccc(O)cc2O)cc1	1	-51	0	9
CCn1cc(C(=O)N2CCN(Cc3nc(-c4ccc(F)cc4)cs3)CC2)c(=O)c2ccc(C)nc21	-1	10	0	61*
Cc1ccc(Nc2nc(-c3cccs3)cs2)nc1	-3	4	0	56*
N=C1c2ccccc2CN1CC(=O)c1ccc(-c2ccccc2)cc1	-3	-6	0	80*
c1cncc(-c2nnc(SCc3nc4ccccc4[nH]3)o2)c1	-1	-6	0	44*
O=C1NC(=O)N(Cc2ccco2)C(=O)/C1=C/c1ccc(N2CCOCC2)cc1	-1	73*	0	8
Cc1sc(NC(=O)CC(c2ccccc2)c2ccccc2)c(C(N)=O)c1C	3	1	0	40*
O=C1CCCC2=C1C(c1ccc(F)cc1)Nc1ccc(C(=O)c3ccccc3)cc1N2 (configuration not stated)	-2	12	0	22
Cc1cc(C)n2nc(C(=O)N/N=C/c3cc(Cl)ccc3O)nc2n1	0	56*	-1	18
COc1ccc(CN2CCN(S(=O)(=O)c3ccc(Cl)cc3)CC2)c(OC)c1OC	1	5	0	-4
c1cc(-n2cnc(N3CCOCC3)n2)ccc1Nc1ncc2cc(-c3cn[nH]c3)ccc2n1	-2	40	1	-6
COc1ccc(/C=C/C(=O)Nc2sc3c(c2C(N)=O)CCCCC3)cc1	0	13	0	4
[O-][n+]1onc2cc(Cl)c(Cl)cc21	2	3	0	-40
Cc1ccc(Nc2nc(-c3c(C)nc4ccccn34)cs2)cc1	2	15	0	53*
CC(C)n1cnc2c(NC3CCN(Cc4ccccc4)CC3)nc(NCc3cccnc3)nc21	-2	16	0	76*
CCCCOc1ccc(C(=O)NCC2OCCc3ccccc32)cc1OC (configuration not stated)	-1	-2	0	2
SMILES	GPR151 ag	MITF primary	FBW7 activator	TEAD-YAP inh
COc1ccc(C2CC(=O)C3=C(C2)NC(C)=C(C(=O)OC(C)C)C3c2ccccc2F)cc1OC (configuration not stated)	0	11	0	43*
COc1ccc(S(=O)(=O)N2c3ccc(C)cc3C(C)=CC2(C)C)cc1	1	10	0	62*
Cc1cc(O)cc(O)c1/C=N/NC(=O)c1ccc2c(c1)OCCO2	-1	9	0	56*
CC(C)n1cnc2c(NCc3nc4ccccc4[nH]3)nc(Nc3ccccn3)nc21	1	0	1	85*
COc1ccc(CCNC(=O)c2ccc3c(=O)n(Cc4ccco4)c(=S)[nH]c3c2)cc1OC	-1	-5	0	-8
O=C(Nc1nc2c(cc3c4c(cccc42)CC3)s1)c1ccc(S(=O)(=O)N2CCCc3ccccc32)cc1	0	8	1	0
CCOC(=O)C1=C(C)NC(SC)=C(C#N)C1c1ccccc1 (configuration not stated)	-1	5	0	47*
COc1ccc(-n2ncc3c(N(C)C4CCCCC4)ncnc32)cc1	2	-3	0	93*
CC1(C)CC(=O)C2=C(C1)Nc1ccccc1NC2c1ccc(-c2ccccc2)cc1 (configuration not stated)	2	-1	0	21
COc1ccc(C(=O)Nn2c(C3CC3)nc3ccccc3c2=O)cc1	0	7	0	-1
O=C(NCC1(c2ccc(F)cc2)CC1)c1cnccn1	0	17	1	-2
COC(=O)c1sccc1NC(=S)Nc1ccc(F)cc1	0	-5	0	-4
Cc1ccc(C(=O)Oc2ccc(-c3nc4ccc(C)cc4s3)cc2)cc1	-1	-5	0	39*
O=c1c(CN2CCOc3ccc(CN4CCC(O)CC4)cc3C2)coc2ccccc12	0	-11	1	-5
CCN(CC)CCCNC(=O)c1cc([N+](=O)[O-])ccc1Cl	1	14	0	-2
COC(=O)c1sccc1NC(=O)c1csc(C)c1-c1ccccc1	0	-1	0	33*
CCC1=NN2C(=N)/C(=C/c3cc(Cl)c(OCCOc4cc(C)cc(CC)c4)c(OC)c3)C(=O)N=C2S1	1	11	1	-6
CCN1CCc2c(OC(C)c3ccccc3)cccc2C1=O (configuration not stated)	0	25	0	-2
Cc1cccc(NC(=S)NC(=O)c2cccc(Br)c2)n1	0	14	0	-26
NC(=S)N/N=C/c1c(O)ccc2ccccc12	-1	78*	0	4
c1ccc2[nH]c(CNc3nc(-c4ccc(N5CCOCC5)nc4)nc4c3ncn4-c3ccsc3)nc2c1	2	4	23*	82*
CC(C)Cc1cc(C(=O)Nc2cccc(O)c2)no1	-1	5	0	87*
COc1ccc(-n2c(SCC(=O)Nc3ccc([N+](=O)[O-])cc3Cl)nc3[nH]ncc3c2=O)cc1	0	5	0	32*
O=C(/C=C\Nc1ccccc1[N+](=O)[O-])c1ccc(F)cc1	-1	10	0	43*
CCN(CC)c1ccc(N2CCN(S(=O)(=O)c3cc(C)ccc3OC)CC2)nn1	1	9	0	54*
SMILES	GPR151 ag	MITF primary	FBW7 activator	TEAD-YAP inh
COc1cc(NS(=O)(=O)c2ccc(-c3cc(C)no3)cc2)cc(OC)c1OC	2	14	1	61*
CC(C)n1nccc1-c1nnc(NC(=O)C(C)(C)Oc2ccc(Cl)cc2)o1	0	31	-1	37*
COc1cccc(/C=C2\NC(=S)NC2=O)c1O	-1	11	0	76*
COc1ccc(CN2C[C@@H]3C[C@@H](c4cc5ccccc5o4)N4CCC[C@@]34C2=O)cc1	0	-7	0	77*
CCCOc1ccc(-c2cc(C(=O)N3CCC(Cc4ccccc4)CC3)c3ccccc3n2)cc1	-1	17	0	1
CC(C)C12CN3CC(C(C)C)(CN(C1)C3c1ccccc1Cl)C2=O (configuration not stated)	0	4	0	-6
CCc1ccc(-c2csc(NC(=O)CSCC(=O)Nc3nccs3)n2)cc1	3	-2	0	1

Screening results: PubChem BioAssay, The Scripps Research Institute Molecular Screening Center
